# High-throughput results: PubChem BioAssay, National Center for Advancing Translational Sciences (NCATS)
# A selection: hits, their analogues and other compounds. The true share with any hit is near 5.8%.
# MCF10A rerep – DNA re-replication induction in MCF 10a cells; Potency, µM (titrated, usually from 46.1 µM), without a hit: top-dose activity, positive = re-replication, usual class: activators; MCF 10A DNA re-replication, Hoechst nuclear intensity, 48 h; AID 624296; hit rate 2.9% among 350,000; also: % of control where 0% means no effect; nearly all actives have a fitted effect of over 50% in size
# PINK1 expr mod – modulators of PINK1 expression. PINK1 immunofluorescence, high-content cytometry, 24 h. Potency, µM (doses to about 76.6 µM), without a hit: at the top dose activation (PINK1 increase), usual class: activators. hit rate 0.2% among 410,000. AID 624263; active = well fitted activation curve with a large enough effect; inconclusive = small, poorly fitted or top-dose-only effect; cell line not stated here; also: % of control where 0% means no effect; nearly all actives have a fitted effect of over 65% in size
#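 Decision-based qHTS: stable cells, 24 h exposure to five compound concentrations, CCCP as control. Fixed cells stained for PINK1 plus nuclear, mitochondrial and cell markers, cytometer read.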
# SW480 rereplic – DNA re-replication induction in SW480 cells. SW480 DNA re-replication, Hoechst DNA content imaging, 48 h. Potency, µM (highest dose often 46.1 µM), without a hit: at the highest dose re-replication activation, most hits filed as activators. hit rate 1.8% among 340,000. AID 624297; also: % of control where 0% means no effect; nearly all actives have a fitted effect of over 55% in size
#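 Hoechst fluorescence of nuclei (405 nm excitation, 500-530 nm emission) measured by plate-scanning imager after 48 hr compound exposure at 37 C; re-replication scored as increased number of nuclei with elevated intensity.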
# KB-V1 MDR tox – kills drug-selected multidrug resistant KB-V1 cells; KB-V1 MDR cells viability, CellTiter-Glo, 72 h; Potency, µM (series often up to 46.1 µM), actives largely listed as cytotoxic; hit rate 3.4% among 400,000; also: % is scaled to controls: 0 for no effect and ±100 for the full control effect; nearly all actives have a fitted effect of over 60% in size
#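 KB-V1 cells (P-gp-expressing MDR subline of KB-3-1) in phenol-red-free DMEM with 10% FBS were exposed to library compounds over a concentration series for 72 h at 37 degrees C. Viability read by CellTiter-Glo luminescence; concentration-effect curves fitted after normalization.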
# 12-LOX inh – inhibitors of human 12S-lipoxygenase ALOX12. purified 12hLO, xylenol orange hydroperoxide absorbance. Potency, µM (highest dose often 108 µM), without a hit: at the highest dose activity change, negative = inhibition, actives largely listed as inhibitors. hit rate 1.1% among 580,000. AID 1671190; also: % is scaled to controls: 0 for no effect and ±100 for the full control effect
# Target sequence (P18054 whole entry, looked up): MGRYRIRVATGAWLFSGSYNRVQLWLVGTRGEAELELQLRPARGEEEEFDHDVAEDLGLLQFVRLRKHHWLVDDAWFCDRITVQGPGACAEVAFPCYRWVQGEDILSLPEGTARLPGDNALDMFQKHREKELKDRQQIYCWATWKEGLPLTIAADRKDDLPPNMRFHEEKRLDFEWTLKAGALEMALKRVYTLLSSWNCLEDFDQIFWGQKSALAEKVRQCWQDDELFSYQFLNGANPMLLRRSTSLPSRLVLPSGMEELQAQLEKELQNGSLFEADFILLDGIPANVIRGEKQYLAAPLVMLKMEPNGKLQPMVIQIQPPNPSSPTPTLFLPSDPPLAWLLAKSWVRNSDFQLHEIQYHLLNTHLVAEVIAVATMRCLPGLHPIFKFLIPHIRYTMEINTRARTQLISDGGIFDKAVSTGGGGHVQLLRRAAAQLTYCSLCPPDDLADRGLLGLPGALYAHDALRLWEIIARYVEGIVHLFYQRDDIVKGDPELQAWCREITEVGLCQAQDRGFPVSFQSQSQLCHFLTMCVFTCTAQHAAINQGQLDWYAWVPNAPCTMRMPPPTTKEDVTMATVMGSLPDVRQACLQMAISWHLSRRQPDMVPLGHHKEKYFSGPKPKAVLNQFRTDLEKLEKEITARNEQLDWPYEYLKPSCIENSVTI
#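 Purified human 12hLO (150 nM final) in 25 mM Hepes, 0.01% Triton X-100, pH 7.0 was preincubated 15 min at room temperature with compound. Then 40 uM arachidonic acid was added, 30 min. Hydroperoxide was read by Fe-XO absorbance ratio 573/405 nm.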
# KB-3-1 tox – kills parental KB-3-1 adenocarcinoma cells. Potency, µM (top dose mostly 46.1 µM), actives largely listed as cytotoxic. hit rate 1.4% among 400,000. KB-3-1 viability, CellTiter-Glo ATP luminescence, 72 h; also: % is scaled to controls: 0 for no effect and ±100 for the full control effect; nearly all actives have a fitted effect of over 60% in size
#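 KB-3-1 cells, DMEM (no phenol red) + 10% FBS; compound by pin transfer, 72 h, 37 °C. Readout: CellTiter-Glo luminescence after 10 min. Data normalized, curve-fitted.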
# Numbers without * were called inactive; i = inactive; ? = inconclusive; . = no result shown; [ ] = remark or other dose. Unless noted, calls follow the shape of the dose curve; as a rule, active = well fitted curve in the direction sought with a large enough effect; inconclusive = small, poorly fitted or top-dose-only effect, or another doubt; inactive = no such curve, though single readings can be large; an effect the other way counts as inactive or inconclusive. Potency is read from the fitted curve at half-maximal effect.
SMILES,MCF10A rerep,PINK1 expr mod,SW480 rereplic,KB-V1 MDR tox,12-LOX inh,KB-3-1 tox
C=CCSc1nc2ccccc2n1C(=O)/C=C/c1cc(OC)c(OC)c(OC)c1,3.3µM*,2%[38.3 µM],?,?,4%,i
Cc1cc(C(=O)NC2CCCCC2)c2ccccc2n1,.,.,.,.,-5%,.
COc1ccc(CNC(=O)c2sc(=O)n(Cc3ccc(C)cc3)c2C)cc1,.,-1%,.,21µM*,0%,i
COc1ccc(N(CC(=O)N/N=C/c2ccc(-c3ccc([N+](=O)[O-])cc3)o2)S(=O)(=O)c2ccc(C)cc2)cc1,?,-1%,9.2µM*,i,-1%,i
O=C(NC1CCCC1)c1sc(=S)n2c1[nH]c(=O)c1ccccc12,?,32µM*,?,?,?,12µM*
Cc1cccc(OCC(=O)Nc2ccc(N3CCN(S(C)(=O)=O)CC3)cc2)c1C,2%,5%,-4%,i,5%,i
CCn1c(NC(=O)c2cccc(Cn3cc(Cl)cn3)c2)nc2ccccc21,15%,18%,6%,i,45%,i
COC(=O)c1cc(CSc2nnc(NC3CCCCC3)s2)oc1C,25%,2%,-1%,21µM*,?,?
Cc1ccc(CCNC(=O)c2c[nH]c3ccc(S(=O)(=O)Nc4cccc(C(F)(F)F)c4)cc3c2=O)cc1,.,-2%,.,i,-5%,13µM*
CC1CCCN(S(=O)(=O)c2ccc(C(=O)Nc3nnc(-c4ccco4)o3)cc2)C1 (configuration not stated),20%,1%,?,7.3µM*,-11%,?
COc1ccc(C(C)=O)cc1CSc1ccccc1C(=O)O,.,.,.,.,-2%,.
COc1ccc(-c2ccnc(-c3ccncc3)n2)cc1,17%,7%,21µM*,i,?,?
COCCNCCCCOc1ccccc1-c1ccccc1,11%,0%,15%,?,?,i
COc1cc(Nc2nc3ccccc3nc2NS(=O)(=O)c2cccc(C)c2)cc(OC)c1,.,.,.,.,-7%,.
CCOC(=O)C1=C(COC(=O)CCNS(=O)(=O)c2ccc(C)c(C)c2)NC(=O)NC1C (configuration not stated),-2%,-1%,1%,i,-3%,i
COCCCNC(=O)CSc1nc2ccccc2c(=O)n1CCCN1CCCCC1,-7%,1%,-14%,i,2%,i
CC1CCc2noc(NC(=O)c3cc(=O)c4cc(Cl)ccc4o3)c2C1 (configuration not stated),.,.,.,.,-16%,.
O=C(OCc1nc2ccccc2o1)c1ccc(Cl)c(S(=O)(=O)N2CCCCCC2)c1,.,.,.,.,4%,.
Cc1ccc2c(C(=O)CN3CCN(CCO)CC3)c(C)[nH]c2c1,.,.,.,.,-46%,.
Cc1ccc(OCCCCN2CCc3ccccc3C2)cc1,15µM*,9%,-1%,i,50%,?
Cc1ccccc1C1C=C(c2ccccc2)OC(c2ccccc2)=C1C=O (configuration not stated),.,.,.,.,5.6µM*,.
O=C(c1ccc(Br)c([N+](=O)[O-])c1)N1CCN(Cc2ccccc2)CC1,13%,1%,-5%,i,?,i
CC(=O)N1c2ccc(S(=O)(=O)N3CCC(C(=O)Nc4ccc(C)cn4)CC3)cc2CC1C (configuration not stated),-1%,1%,-4%,i,?,16µM*
C(=C\c1nc(N2CCCC2)c2ccccc2n1)/c1ccccc1,?,-3%,?,?,-29%,23µM*
COc1ccc(-c2nc(C)c(CCNC(=O)c3cccs3)s2)cc1,.,-1%,.,8.2µM*,-14%,i
SMILES,MCF10A rerep,PINK1 expr mod,SW480 rereplic,KB-V1 MDR tox,12-LOX inh,KB-3-1 tox
Cc1ccc(-c2noc(CSc3nnc4ccccn34)n2)cc1,.,.,.,.,-11%,.
Brc1cnc2nc(SCc3nc4ccccc4[nH]3)[nH]c2c1,3%,4%,-17%,i,-14%,i
Cc1cc(C)cc(NC(=O)c2ccc(CN3CCc4ccccc4C3)cc2)c1,21µM*,0%,-2%,?,0%,?
OC(c1ccccc1)(c1nc(-c2cc3ccccc3o2)cs1)C(F)(F)F (configuration not stated),.,8%,.,?,?,23µM*
O=c1[nH]c(=O)n(-c2ccccc2F)c2c1CN(Cc1ccco1)CN2,.,.,.,.,-1%,.
Cn1cc(CN2CCNc3cnc(Nc4ccccc4)cc3C2)cn1,.,.,.,.,20%[176 µM],.
Cc1ccc(-c2nc(C)c(CCNC(=O)c3cccs3)s2)cc1,.,-1%,.,?,?,i
Cc1ccc(NC(=O)c2ccccc2C)c(Br)c1,.,.,.,.,14%,.
O=C(C=Cc1ccccc1)c1c[nH]c2ccccc2c1=O,6.5µM*,-4%,8.2µM*,7.3µM*,-10%,5.2µM*
CC(C)Cn1c(=O)c2c(nc3n2CCCN3CCc2ccccc2)n(C)c1=O,11%,-1%,1%,10µM*,-2%,i
Cc1ccc2cc(C(=O)N3CCCC(C(=O)N4CCOCC4)C3)[nH]c2c1 (configuration not stated),.,.,.,.,8%,.
O=C(COc1ccc(Cl)cc1Cl)NCc1ccncc1,0%,3%,-10%,18µM*,-29%,i
Cn1c(NC(=O)c2ccco2)c(-c2cccc(C(F)(F)F)c2)c(=O)c2ccccc21,.,.,.,.,-3%,.
Cc1ccc(S(=O)(=O)N2CCCN(C)CC2)cc1,?,4%,4%,i,0%,i
CCn1nc(C(=O)OCc2ccc3cc(OC)ccc3c2)c2ccccc2c1=O,.,.,.,.,4%,.
